Assay results taken from PubChem BioAssay (Tox21).
“And” between values parts separate entries of the source, which are not always exact repeats. Identical values can stand only once. Records with an inconclusive call do not appear. Some structures have more than one record in an assay (separate samples or runs), and their calls can disagree. The source made the active and inactive calls. Unless noted, calls follow the shape of the dose curve; as a rule, active = well fitted curve in the direction sought with a large enough effect in the repeat runs; inconclusive = weak or mixed curves; inactive = no such curve, though single readings can be large; an effect the other way counts as inactive or inconclusive.

How the values were obtained:
[1] = qHTS assay to identify small molecule antagonists of the glucocorticoid receptor (GR) signaling pathway - cell viability counter screen (AID 720693); also: nearly all actives have a fitted effect of over 55% in size
[2] = qHTS assay for identifying genotoxic compounds that show differential cytotoxicity against isogenic chicken DT40 cell lines with known DNA damage response pathways - wild type cell line (AID 743012); also: nearly all actives have a fitted effect of over 60% in size; also: potency is read from the fitted curve at half-maximal effect
How it was run: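 300 wt DT40 cells/well; cpd (DMSO) pintool-transferred after ~0.5 h at 37 C/5% CO2; 40 h incubation; CellTiter-Glo added, 30 min RT; luminescence read.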

[3] = qHTS assay for identifying genotoxic compounds that show differential cytotoxicity against isogenic chicken DT40 cell lines with known DNA damage response pathways - Rev3 mutant cell line (AID 743014); also: nearly all actives have a fitted effect of over 55% in size; also: potency is read from the fitted curve at half-maximal effect
[4] = qHTS assay for identifying genotoxic compounds that show differential cytotoxicity against isogenic chicken DT40 cell lines with known DNA damage response pathways - Rad54/Ku70 mutant cell line (AID 743015); also: nearly all actives have a fitted effect of over 60% in size; also: potency is read from the fitted curve at half-maximal effect
[5] = qHTS assay to identify small molecule antagonists of the androgen receptor (AR) signaling pathway - cell viability counter screen (AID 743033; also: nearly all actives have a fitted effect of over 45% in size)
[6] = qHTS assay to identify small molecule antagonists of the androgen receptor (AR) signaling pathway using the MDA cell line - cell viability counter screen (AID 743041; also: nearly all actives have a fitted effect of over 45% in size)
How it was run: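 Viability read by CellTiter-Fluor fluorescence in the same wells as the antagonist screen, added after 15.5 h of a 16 h, 37C exposure. Human breast carcinoma MDA-kb2 AR-luc cells, compounds co-dosed with agonist R1881.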

[7] = qHTS assay to identify small molecule antagonists of the thyroid receptor (TR) signaling pathway - cell viability counter screen (AID 743064); also: nearly all actives have a fitted effect of over 50% in size
How it was run: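 Rat GH3 pituitary tumor cells stably expressing two TR response elements driving luciferase were plated, rested 4 h, then dosed with library compounds and T3 (1 nM final). After 23.5 h at 37 °C, CellTiter-Fluor was added for 30 min and fluorescence recorded.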

[8] = qHTS assay to identify small molecule antagonists of the thyroid receptor (TR) signaling pathway (AID 743065); also: nearly all actives have a fitted effect of over 55% in size; also: potency is read from the fitted curve at half-maximal effect
How it was run: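 Antagonism measured as loss of luciferase signal in GH3 cells stably carrying a TRE-luciferase reporter, co-treated with compound and T3 (1 nM final) for 23.5 h at 37 C. Viability was read in the same well by CellTiter-Fluor.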

[9] = system: thyroid hormone receptor (rat, GH3 cells); assay: qHTS assay to identify small molecule agonists of the thyroid receptor (TR) signaling pathway (AID 743066; calls by dose curve)
[10] = biological target: Estrogen receptor (Homo sapiens) (UniProt P03372); assay: qHTS assay to identify small molecule antagonists of the estrogen receptor alpha (ER-alpha) signaling pathway (AID 743069; active = well fitted curve in the direction sought with a large enough effect in the signal ratio in the repeat runs, not every such curve was filed as active; the % refers to the signal ratio)
Sequence of Estrogen receptor (Homo sapiens) (P03372 whole entry, looked up): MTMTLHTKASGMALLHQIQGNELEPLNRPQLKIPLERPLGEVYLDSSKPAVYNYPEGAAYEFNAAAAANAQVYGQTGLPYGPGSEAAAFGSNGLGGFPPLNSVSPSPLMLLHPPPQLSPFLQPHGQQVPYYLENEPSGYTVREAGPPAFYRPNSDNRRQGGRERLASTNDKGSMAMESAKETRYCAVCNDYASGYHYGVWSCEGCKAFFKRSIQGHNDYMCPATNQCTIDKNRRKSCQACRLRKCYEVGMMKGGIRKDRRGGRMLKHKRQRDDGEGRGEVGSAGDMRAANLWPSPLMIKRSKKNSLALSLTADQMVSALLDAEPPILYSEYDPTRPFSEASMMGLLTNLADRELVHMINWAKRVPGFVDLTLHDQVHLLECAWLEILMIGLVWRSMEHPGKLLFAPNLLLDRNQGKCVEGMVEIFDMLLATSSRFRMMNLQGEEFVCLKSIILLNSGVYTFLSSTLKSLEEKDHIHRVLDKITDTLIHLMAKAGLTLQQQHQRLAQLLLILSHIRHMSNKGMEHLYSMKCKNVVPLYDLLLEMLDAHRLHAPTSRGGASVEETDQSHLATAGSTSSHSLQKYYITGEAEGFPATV
How it was run: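 Antagonist mode: compounds in DMSO were co-added with 17beta-estradiol to ER-alpha-bla HEK293 cells (2% charcoal-stripped serum) and left 18 h at 37C. Reporter inhibition was measured as FRET fluorescence after 2 h LiveBLAzer substrate at room temperature.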

[11] = qHTS assay to identify small molecule antagonists of the estrogen receptor alpha (ER-alpha) signaling pathway - cell viability counter screen (AID 743074; calls by dose curve;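 also: HEK293 cells carrying ER-alpha-UAS-bla reporter stimulated with 17beta-estradiol; nearly all actives have a fitted effect of over 45% in size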)
[12] = biological target: Estrogen receptor (Homo sapiens) (UniProt P03372); assay: qHTS assay to identify small molecule agonists of the estrogen receptor alpha (ER-alpha) signaling pathway (AID 743075; calls by dose curve;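 also: HEK293 GripTite cells with ER-alpha and UAS-driven beta-lactamase reporter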)
[13] = biological target: Estrogen receptor (Homo sapiens) (UniProt P03372); assay: qHTS assay to identify small molecule agonists of the estrogen receptor alpha (ER-alpha) signaling pathway using the BG1 cell line (AID 743079); also: nearly all actives have a fitted effect of over 20% in size; also: potency is read from the fitted curve at half-maximal effect
[14] = qHTS assay to identify small molecule antagonists of the estrogen receptor alpha (ER-alpha) signaling pathway using the BG1 cell line (AID 743080; calls by dose curve;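 also: BG1 cells stimulated with 17beta-estradiol alongside compound; nearly all actives have a fitted effect of over 25% in size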; also: potency is read from the fitted curve at half-maximal effect)
How it was run: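 After 5 days in phenol-red-free 10% charcoal-stripped FBS medium, BG1-Luc-4E2 cells were seeded, left 24 h at 37 C, co-treated with compounds and 17beta-estradiol for 21.5 h, then assayed for viability and luciferase.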

[15] = qHTS assay to identify small molecule antagonists of the estrogen receptor alpha (ER-alpha) signaling pathway using the BG1 cell line - cell viability counter screen (AID 743081);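 also: compound given together with 17beta-estradiol as the ER stimulus; series mostly up to about 70 µM; nearly all actives have a fitted effect of over 45% in size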
Aromatase (Homo sapiens) = Aromatase (Homo sapiens) (UniProt P11511); assay: qHTS assay to identify aromatase inhibitors (AID 743083); also: nearly all actives have a fitted effect of over 55% in size; also: potency is read from the fitted curve at half-maximal effect
Sequence of Aromatase (Homo sapiens) (P11511 whole entry, looked up): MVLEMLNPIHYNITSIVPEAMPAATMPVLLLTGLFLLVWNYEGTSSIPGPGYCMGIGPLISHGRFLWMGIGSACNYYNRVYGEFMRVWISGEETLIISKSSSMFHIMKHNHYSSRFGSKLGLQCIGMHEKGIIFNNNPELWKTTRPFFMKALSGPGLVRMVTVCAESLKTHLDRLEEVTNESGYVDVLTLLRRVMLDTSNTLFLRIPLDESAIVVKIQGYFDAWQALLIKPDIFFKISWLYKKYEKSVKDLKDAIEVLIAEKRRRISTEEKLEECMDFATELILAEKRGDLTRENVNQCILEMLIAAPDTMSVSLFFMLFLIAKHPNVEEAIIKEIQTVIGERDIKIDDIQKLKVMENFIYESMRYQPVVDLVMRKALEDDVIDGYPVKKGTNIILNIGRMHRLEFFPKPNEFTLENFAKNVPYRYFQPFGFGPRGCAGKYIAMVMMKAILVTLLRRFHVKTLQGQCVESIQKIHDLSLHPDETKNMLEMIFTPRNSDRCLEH

[16] = biological target: Androgen receptor (Homo sapiens) (UniProt P10275); assay: qHTS assay to identify small molecule antagonists of the androgen receptor (AR) signaling pathway (AID 743035; active = well fitted inhibition curve with a large enough effect in the signal ratio in the repeat runs, not every such curve was filed as active; the % refers to the signal ratio; also: potency is read from the fitted curve at half-maximal effect)
Sequence of Androgen receptor (Homo sapiens) (P10275 whole entry, looked up): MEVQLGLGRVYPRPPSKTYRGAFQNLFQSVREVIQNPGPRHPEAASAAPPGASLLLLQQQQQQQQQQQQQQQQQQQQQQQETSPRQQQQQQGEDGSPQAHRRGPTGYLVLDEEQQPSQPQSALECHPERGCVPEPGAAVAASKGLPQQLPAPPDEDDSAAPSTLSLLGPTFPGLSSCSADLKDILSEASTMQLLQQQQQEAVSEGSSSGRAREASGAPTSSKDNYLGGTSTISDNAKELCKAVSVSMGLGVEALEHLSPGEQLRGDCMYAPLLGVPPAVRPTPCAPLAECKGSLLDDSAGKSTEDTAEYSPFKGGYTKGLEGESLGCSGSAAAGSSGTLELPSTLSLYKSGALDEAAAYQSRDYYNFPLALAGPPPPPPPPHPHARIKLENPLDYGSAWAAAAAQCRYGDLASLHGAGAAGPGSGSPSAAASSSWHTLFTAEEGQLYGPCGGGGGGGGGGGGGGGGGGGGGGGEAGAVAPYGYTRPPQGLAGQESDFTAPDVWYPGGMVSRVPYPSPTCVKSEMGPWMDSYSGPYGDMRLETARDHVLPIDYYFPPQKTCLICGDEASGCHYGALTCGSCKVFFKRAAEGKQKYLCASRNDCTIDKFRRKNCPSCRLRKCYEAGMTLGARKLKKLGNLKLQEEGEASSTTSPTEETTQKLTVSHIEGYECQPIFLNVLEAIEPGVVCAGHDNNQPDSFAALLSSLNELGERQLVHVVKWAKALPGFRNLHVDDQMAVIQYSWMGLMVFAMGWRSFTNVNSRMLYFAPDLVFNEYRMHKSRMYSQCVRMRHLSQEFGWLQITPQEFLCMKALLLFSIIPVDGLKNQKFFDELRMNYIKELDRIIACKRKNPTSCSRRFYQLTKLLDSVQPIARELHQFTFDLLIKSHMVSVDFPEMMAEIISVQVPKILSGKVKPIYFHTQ
How it was run: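 In this cell-based reporter screen, compounds were tested in concentration series against R1881-activated HEK293 cells expressing beta-lactamase under UAS control; after 16 h at 37C, FRET substrate was added and fluorescence read 2 h later.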

[17] = biological target: Androgen receptor (Homo sapiens) (UniProt P10275); assay: qHTS assay to identify small molecule agonists of the androgen receptor (AR) signaling pathway (AID 743036; active = well fitted activation curve with a large enough effect in the signal ratio in the repeat runs, with a control signal flat, not every such curve was filed as active; the % refers to the signal ratio)
How it was run: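 Quantitative HTS of the Tox21 10K library in HEK293 cells bearing a stably integrated UAS-controlled beta-lactamase reporter. Compound exposure lasted 16 h at 37C. Reporter activity was detected by FRET substrate fluorescence after 2 h at room temperature.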

[18] = biological target: Androgen receptor (Homo sapiens) (UniProt P10275); assay: qHTS assay to identify small molecule agonists of the androgen receptor (AR) signaling pathway using the MDA cell line (AID 743040; also: nearly all actives have a fitted effect of over 20% in size)
How it was run: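 Luciferase agonist assay: 16 h compound exposure at 37C without CO2 in MDA-kb2 AR-luc cells, whose MMTV promoter responds to both AR and GR. Luminescence measured after 30 min room-temperature incubation with ONE-Glo.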

[19] = biological target: Androgen receptor (Homo sapiens) (UniProt P10275); assay: qHTS assay to identify small molecule antagonists of the androgen receptor (AR) signaling pathway using the MDA cell line (AID 743042; also: nearly all actives have a fitted effect of over 55% in size)
How it was run: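 Antagonist mode: compounds plus R1881 agonist added to MDA-kb2 AR-luc cells, incubated 16 h at 37C. Luciferase reporter luminescence quantified, with multiplexed CellTiter-Fluor readout for cell viability.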

Measured: Potency

O=c1[nH]c2ccccc2c(=O)o1
inactive: [1] | [2] | [3] | [4] | [5] | [6] | [7] | [8] | [9] | [10] | [11] | [12] | [13] | [14] | [15] | Aromatase (Homo sapiens)

O=[N+]([O-])c1ccccc1
inactive: [1] | [2] | [3] | [4] | [5] | [6] | [7] | [8] | [9] | [10] | [11] | [12] | [13] | [14] | [15] | Aromatase (Homo sapiens)

ClCc1cccnc1
inactive: [1] | [2] | [3] | [4] | [5] | [6] | [7] | [8] | [9] | [10] | [11] | [12] | [13] | [14] | [15] | Aromatase (Homo sapiens)

CC(=O)C=C(C)C
inactive: [1] | [2] | [3] | [4] | [5] | [6] | [7] | [8] | [9] | [10] | [11] | [12] | [13] | [14] | [15] | Aromatase (Homo sapiens)

ClCCBr
inactive: [1] | [2] | [3] | [4] | [6] | [7] | [8] | [9] | [10] | [11] | [12] | [13] | [14] | [15] | Aromatase (Homo sapiens)

CCCCOC(=O)c1ccccc1C(=O)OCCCC
inactive: [1] | [3] | [4] | [6] | [7] | [8] | [9] | [10] | [11] | [12] | [14] | [15] | Aromatase (Homo sapiens)
active: [2] 24.3 µM
77 µM (active) and inactive: [13]

CCc1cccc(C)c1N(C(=O)CCl)C(C)COC (centres undefined)
inactive: [1] | [5] | [6] | [7] | [11] | [15]
active: [2] 40.8 µM and 10.9 µM | [3] 16.2 µM and 12.2 µM | [4] 45.8 µM and 17.2 µM

COC(=O)c1ccccc1N
inactive: [1] | [2] | [3] | [4] | [5] | [6] | [7] | [8] | [9] | [11] | [15] | Aromatase (Homo sapiens)

O=c1ccc(=O)[nH][nH]1
inactive: [1] | [2] | [3] | [4] | [16] | [17] | [18] | [6] | [19] | [7] | [8] | [9] | [11] | [15] | Aromatase (Homo sapiens)

Cn1cc(-c2ccccc2)c(=O)c(-c2cccc(C(F)(F)F)c2)c1
inactive: [1] | [2] | [3] | [5] | [6] | [7] | [9] | [10] | [11] | [12] | [13] | [14] | [15] | Aromatase (Homo sapiens)
active: [4] 61.1 µM

Cc1ccccc1O
inactive: [1] | [2] | [3] | [4] | [6] | [7] | [8] | [9] | [10] | [11] | [12] | [13] | [14] | [15] | Aromatase (Homo sapiens)

CCCCCOC(=O)c1ccccc1C(=O)OCCCCC
inactive and 61.1 µM (active): [2]
inactive: [1] | [3] | [4] | [6] | [7] | [8] | [9] | [10] | [11] | [12] | [13] | [14] | [15] | Aromatase (Homo sapiens)

OCCN(CCO)CCO
inactive: [1] | [2] | [3] | [4] | [5] | [6] | [7] | [8] | [9] | [11] | [15]

CCN(CC)c1ccccc1
inactive: [1] | [2] | [3] | [4] | [16] | [17] | [18] | [6] | [19] | [7] | [8] | [9] | [10] | [11] | [12] | [13] | [14] | [15] | Aromatase (Homo sapiens)

CCCC1COC(Cn2cncn2)(c2ccc(Cl)cc2Cl)O1 (centres undefined)
inactive: [1] | [17] | [18] | [6] | [7] | [9] | [10] | [11] | [12] | [15]
active: [2] 55.5 µM and 12.2 µM | [3] 27.8 µM and 19.3 µM | [4] 55.5 µM and 17.2 µM | [16] 49.9 µM and 43.6 µM | [8] 55.5 µM and 54.5 µM | [14] 27.8 µM and 68.6 µM | Aromatase (Homo sapiens) 31.2 µM and 24.3 µM

Oc1ccccc1Cl
inactive: [1] | [2] | [3] | [4] | [5] | [6] | [7] | [8] | [9] | [11] | [15] | Aromatase (Homo sapiens)

O=c1n(Cl)c(=O)n(Cl)c(=O)n1Cl
inactive: [1] | [2] | [3] | [4] | [6] | [7] | [8] | [9] | [10] | [11] | [12] | [13] | [14] | [15] | Aromatase (Homo sapiens)

CC(Oc1ccc(Cl)cc1Cl)C(=O)O (centres undefined)
inactive: [1] | [2] | [3] | [4] | [6] | [7] | [8] | [9] | [10] | [11] | [12] | [13] | [14] | [15] | Aromatase (Homo sapiens)
